Test results published in PubChem BioAssay (Tox21).
Inconclusive results are not listed. Calls of active or inactive are those of the source. Unless noted, calls come from the whole dose curve; as a rule, active = well fitted curve in the direction sought with a large enough effect in the repeat runs; inconclusive = weak or mixed curves; inactive = no such curve, though single readings can be large; an effect the other way counts as inactive or inconclusive.

Key:
[1] = qHTS assay to identify small molecule antagonists of the estrogen related receptor (ERR) signaling pathway - cell viability counter screen (AID 1224818);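 note: series mostly up to about 46 µM; viability measured after 17.5 h of compound exposure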
Outline: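 Cytotoxicity counter screen: fluorescence from CellTiter-Fluor, added after 17.5 h compound exposure at 37 C and read 30 min later. ERR cell line seeded at 2,000 cells/well, preincubated 6 h before dosing.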

[2] = qHTS assay to identify small molecule antagonists of the estrogen related receptor (ERR) signaling pathway (AID 1224819;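 note: luminescence from an ERR-driven luciferase reporter measured with One-Glo reagent; series mostly up to about 46 µM; nearly all actives have a fitted effect of over 50% in size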)
Outline: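 LOPAC library screened for antagonism as reduced One-Glo luminescence in ERR reporter cells (2,000/well). Compounds were added after 6 h pre-incubation and left 18 h at 37C; reading followed a 30 min room-temperature reagent step.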

[3] = tested on: estrogen-related receptor alpha (ERRalpha) with PGC-1alpha coactivator, human; experiment: qHTS assay to identify small molecule antagonists of the estrogen related receptor signaling pathway with the pleiotropic PPARgamma coactivator (PGC) (AID 1224821; calls by dose curve;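 note: series mostly up to about 46 µM; lower luminescence signal means antagonism of PGC/ERR signalling; nearly all actives have a fitted effect of over 50% in size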)
Outline: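 Screening used NTP's PGC/ERR cells, dosed via pin tool with compound in DMSO alongside positive and negative controls. After 18 h at 37 C, One-Glo reagent sat 30 min at room temperature before luminescence detection.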

[4] = qHTS assay to identify small molecule antagonists of the estrogen related receptor signaling pathway with the pleiotropic PPARgamma coactivator (PGC) cell viability counter screen (AID 1224822; note: series mostly up to about 46 µM)
Outline: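 Viability counter-screen read by fluorescence intensity after 30 min with CellTiter-Fluor at 37 C; PGC/ERR reporter cells were exposed to compounds for 17.5 h at 37 C following a 6 h preincubation.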

[5] = qHTS assay to identify small molecule agonists of the estrogen related receptor signaling pathway with the pleiotropic PPARgamma coactivator (PGC) (AID 1224823)
Outline: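 In this quantitative high-throughput screen, an 18 h, 37 C treatment of PGC/ERR cells with compounds in DMSO preceded a One-Glo luminescence read taken after 30 min at room temperature.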

[6] = qHTS assay for small molecule agonists of the p53 signaling pathway (AID 651631; calls by dose curve; note: nearly all actives have a fitted effect of over 15% in size)
Outline: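 Read-out is beta-lactamase FRET fluorescence measured 2 h after substrate addition at room temperature, in HCT-116 cells with a p53 response element-driven reporter exposed to compounds for 16 h at 37 °C.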

[7] = qHTS assay for small molecule agonists of the p53 signaling pathway - cell viability (AID 651633; calls by dose curve;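 note: p53RE-bla HCT reporter cells with a stable beta-lactamase p53 reporter; series mostly up to about 83 µM; nearly all actives have a fitted effect of over 30% in size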)
Outline: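 p53RE-bla cells were treated with compound for 16 hours at 37 C. Cytotoxicity was then measured as CellTiter-Glo luminescence after 30 min at room temperature.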

[8] = qHTS assay for small molecules that induce genotoxicity in human embryonic kidney cells expressing luciferase-tagged ATAD5 - cell viability (AID 651634; calls by dose curve; note: nearly all actives have a fitted effect of over 25% in size)
Outline: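 Cytotoxicity counter-readout: after 15.5 hr compound treatment at 37C, live-cell protease activity in ATAD5-luciferase HEK293T cells measured by CellTiter-Fluor fluorescence, 30 min development at 37C.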

[9] = qHTS assay for small molecule disruptors of the mitochondrial membrane potential - cell viability (AID 720634; calls by dose curve;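 note: human HepG2 liver cancer cells; series mostly up to about 83 µM; nearly all actives have a fitted effect of over 20% in size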)
Outline: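 Cytotoxicity was quantified from ATP content by CellTiter-Glo luminescence in the same wells as the MMP dye read-out. HepG2 (2,000 cells/well) were plated overnight and exposed to compounds for 1 hr at 37 C.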

[10] = qHTS assay for small molecule disruptors of the mitochondrial membrane potential (AID 720635)
Outline: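 HepG2 cells exposed to compound 1 hr at 37C, then Mito-MPS dye 30 min. Ratio read of aggregate (540/590 nm) versus monomer (490/535 nm) fluorescence.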

[11] = qHTS assay to test for compound auto fluorescence at 590 nm (red) in HepG2 cells (AID 720674)
Outline: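 HepG2 cells, 2,000 per well in MEM with 10% FBS, attached overnight at 37 C, then got 23 nL compound or DMSO. After 1 hr at 37 C, 5% CO2, red fluorescence was read at 540/590 nm against Rose Bengal sodium as reference.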

[12] = qHTS assay to test for compound auto fluorescence at 535 nm (green) in HepG2 cells (AID 720675)
[13] = qHTS assay to test for compound auto fluorescence at 460 nm (blue) in HEK293 cells (AID 720678)
Outline: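 HEK293, 2,000 cells/well, 10% dialyzed FBS; attach 4-5 hr 37C; pin compound or DMSO; o/n 37C/5% CO2; fluorescence 405/460 nm; triamterene-equivalent units.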

[14] = qHTS assay to test for compound auto fluorescence at 590 nm (red) in HEK293 cells (AID 720679)
Outline: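 Intensity at 540nm excitation and 590nm emission is reported as Rose Bengal sodium-equivalent autofluorescence. Measurements followed overnight exposure (37C, 5% CO2) of HEK293 cells, 2,000 per well, to 23 nL compound.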

[15] = qHTS assay to test for compound auto fluorescence at 535 nm (green) in HEK293 cells (AID 720680)
[16] = qHTS assay to test for compound auto fluorescence at 460 nm (blue) in HEK293 cell free culture (AID 720681)
Outline: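 Compounds were added to cell-free DMEM with 10% FBS and fluorescence read directly. The blue channel used 405 nm excitation and 460 nm emission, with triamterene as the reference fluorophore.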

[17] = qHTS assay to test for compound auto fluorescence at 590 nm (red) in HEK293 cell free culture (AID 720683)
Outline: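 Cell-free wells of DMEM with 10% FBS received compound, and intrinsic fluorescence was read at excitation/emission 540/590 nm. Values expressed as equivalence to Rose Bengal sodium.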

[18] = qHTS assay to test for compound auto fluorescence at 590 nm (red) in HepG2 cell free culture (AID 720684)
Outline: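 Rose Bengal sodium served as the reference for red signal. Test compounds were dispensed into serum-containing MEM (10% FBS) without cells, and plates were read at 540/590 nm.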

[19] = qHTS assay to test for compound auto fluorescence at 460 nm (blue) in HepG2 cell free culture (AID 720685)
Outline: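 Cell-free plates of MEM plus 10% FBS received 23 nL compound or DMSO vehicle; blue-channel (405/460 nm) intensity scored against triamterene as reference fluorophore.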

[20] = qHTS assay to test for compound auto fluorescence at 535 nm (green) in HepG2 cell free culture (AID 720686)
[21] = qHTS assay to test for compound auto fluorescence at 460 nm (blue) in HepG2 cells (AID 720687)
Outline: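 HepG2 cells in MEM with 10% FBS, attached overnight at 37 C, were exposed to compound or DMSO for 1 hr at 37 C, 5% CO2. Blue fluorescence was read at 405/460 nm, with triamterene as reference fluorophore.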

[22] = qHTS assay to identify small molecule antagonists of the glucocorticoid receptor (GR) signaling pathway - cell viability counter screen (AID 720693); note: nearly all actives have a fitted effect of over 55% in size
[23] = qHTS assay for identifying genotoxic compounds that show differential cytotoxicity against isogenic chicken DT40 cell lines with known DNA damage response pathways - Rad54/Ku70 mutant cell line (AID 743015); note: nearly all actives have a fitted effect of over 60% in size
[24] = qHTS assay to identify small molecule antagonists of the androgen receptor (AR) signaling pathway - cell viability counter screen (AID 743033; note: nearly all actives have a fitted effect of over 45% in size)
[25] = qHTS assay to identify small molecule antagonists of the androgen receptor (AR) signaling pathway using the MDA cell line - cell viability counter screen (AID 743041; note: nearly all actives have a fitted effect of over 45% in size)
Outline: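 Cytotoxicity counter screen: MDA-kb2 AR-luc cells, compound + R1881, 16 h, 37C, 0% CO2; CellTiter-Fluor added at 15.5 h, fluorescence read after 30 min.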

[26] = qHTS assay to identify small molecule antagonists of the thyroid receptor (TR) signaling pathway - cell viability counter screen (AID 743064); note: nearly all actives have a fitted effect of over 50% in size
Outline: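 Fluorescence from CellTiter-Fluor, added after 23.5 h exposure at 37 °C, reported viability of GH3.TRE-Luc cells co-treated with compound and 1 nM T3. Measured in the same wells as the luciferase TR readout.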

[27] = qHTS assay to identify small molecule antagonists of the thyroid receptor (TR) signaling pathway (AID 743065); note: series mostly up to about 70 µM; nearly all actives have a fitted effect of over 55% in size
Outline: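 GH3.TRE-Luc rat pituitary cells (two TREs driving luciferase) were dosed with compound, then stimulated with 1 nM T3 (final) for 23.5 h at 37 C. ONE-Glo luminescence was the read-out, with CellTiter-Fluor fluorescence as the cytotoxicity counter-screen.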

[28] = tested on: thyroid hormone receptor (rat, GH3 cells); experiment: qHTS assay to identify small molecule agonists of the thyroid receptor (TR) signaling pathway (AID 743066; calls by dose curve)
[29] = molecular target: Estrogen receptor (Homo sapiens) (UniProt P03372); experiment: qHTS assay to identify small molecule antagonists of the estrogen receptor alpha (ER-alpha) signaling pathway (AID 743069; active = well fitted curve in the direction sought with a large enough effect in the signal ratio in the repeat runs, not every such curve was filed as active; the % refers to the signal ratio)
Sequence of Estrogen receptor (Homo sapiens) (P03372 whole entry, looked up): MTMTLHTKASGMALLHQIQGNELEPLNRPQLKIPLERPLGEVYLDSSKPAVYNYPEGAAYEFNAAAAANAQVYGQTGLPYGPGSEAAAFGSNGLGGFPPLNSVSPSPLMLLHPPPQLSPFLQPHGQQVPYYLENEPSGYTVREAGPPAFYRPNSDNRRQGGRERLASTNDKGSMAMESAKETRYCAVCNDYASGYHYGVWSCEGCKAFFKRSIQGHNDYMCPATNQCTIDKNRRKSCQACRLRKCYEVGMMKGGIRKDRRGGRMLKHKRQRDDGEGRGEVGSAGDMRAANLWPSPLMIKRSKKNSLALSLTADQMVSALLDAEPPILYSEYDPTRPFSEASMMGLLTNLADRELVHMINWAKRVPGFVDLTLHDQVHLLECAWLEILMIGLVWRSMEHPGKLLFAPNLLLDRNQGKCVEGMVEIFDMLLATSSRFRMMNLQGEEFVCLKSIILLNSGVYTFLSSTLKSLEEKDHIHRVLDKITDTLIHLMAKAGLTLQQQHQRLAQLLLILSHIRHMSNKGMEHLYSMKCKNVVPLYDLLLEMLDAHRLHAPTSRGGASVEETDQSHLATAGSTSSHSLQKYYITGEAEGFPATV
Outline: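 Beta-lactamase FRET fluorescence is read after 2 hr at room temperature with LiveBLAzer B/G substrate. Before that, ER-alpha-bla HEK293 cells sit 4 hr after plating, then receive compound plus 17beta-estradiol and incubate 18 hr at 37C.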

[30] = molecular target: Estrogen receptor (Homo sapiens) (UniProt P03372); experiment: qHTS assay to identify small molecule agonists of the estrogen receptor alpha (ER-alpha) signaling pathway (AID 743075; calls by dose curve;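 note: HEK293 GripTite cells with ER-alpha and UAS-driven beta-lactamase reporter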)
[31] = molecular target: Estrogen receptor (Homo sapiens) (UniProt P03372); experiment: qHTS assay to identify small molecule agonists of the estrogen receptor alpha (ER-alpha) signaling pathway using the BG1 cell line (AID 743079); note: nearly all actives have a fitted effect of over 20% in size
[32] = qHTS assay to identify small molecule antagonists of the estrogen receptor alpha (ER-alpha) signaling pathway using the BG1 cell line (AID 743080; calls by dose curve;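 note: BG1 cells stimulated with 17beta-estradiol alongside compound; series mostly up to about 70 µM; nearly all actives have a fitted effect of over 25% in size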)
Outline: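 BG1Luc4E2, endogenous ER-alpha, 4xERE-luc; 5 d charcoal-stripped FBS, phenol red free; 24 h plating; cpd + 17beta-estradiol 21.5 h, 37 C/5% CO2; CellTiter-Fluor viability 30 min, then ONE-Glo luciferase 30 min RT.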

[33] = qHTS assay to identify small molecule antagonists of the estrogen receptor alpha (ER-alpha) signaling pathway using the BG1 cell line - cell viability counter screen (AID 743081);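 note: compound given together with 17beta-estradiol as the ER stimulus; series mostly up to about 70 µM; nearly all actives have a fitted effect of over 45% in size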
Aromatase (Homo sapiens) = Aromatase (Homo sapiens) (UniProt P11511); experiment: qHTS assay to identify aromatase inhibitors (AID 743083); note: series mostly up to about 70 µM; nearly all actives have a fitted effect of over 55% in size
Sequence of Aromatase (Homo sapiens) (P11511 whole entry, looked up): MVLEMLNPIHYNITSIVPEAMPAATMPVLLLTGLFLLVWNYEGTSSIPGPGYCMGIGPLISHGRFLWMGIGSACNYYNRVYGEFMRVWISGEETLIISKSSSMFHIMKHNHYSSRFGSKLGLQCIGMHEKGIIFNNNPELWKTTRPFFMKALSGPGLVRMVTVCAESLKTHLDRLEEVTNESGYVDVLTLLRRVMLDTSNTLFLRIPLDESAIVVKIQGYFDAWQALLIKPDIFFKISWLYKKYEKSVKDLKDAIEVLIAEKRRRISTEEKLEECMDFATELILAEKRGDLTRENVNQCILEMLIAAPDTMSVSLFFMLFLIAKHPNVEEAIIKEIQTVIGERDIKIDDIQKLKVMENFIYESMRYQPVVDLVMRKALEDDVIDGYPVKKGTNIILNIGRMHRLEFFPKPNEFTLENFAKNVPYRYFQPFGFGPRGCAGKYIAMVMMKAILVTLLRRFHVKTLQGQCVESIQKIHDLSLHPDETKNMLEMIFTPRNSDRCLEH

[34] = qHTS assay to identify aromatase inhibitors - cell viability counter screen (AID 743084);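 note: cells stimulated with testosterone during compound exposure; nearly all actives have a fitted effect of over 55% in size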
[35] = molecular target: Aryl hydrocarbon receptor (Homo sapiens) (UniProt P35869); experiment: qHTS assay to identify small molecule that activate the aryl hydrocarbon receptor (AhR) signaling pathway (AID 743085);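 note: HG2L7.5c1 human HepG2 liver cells with stably integrated DRE-driven firefly reporter; series mostly up to about 70 µM; nearly all actives have a fitted effect of over 15% in size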
Sequence of Aryl hydrocarbon receptor (Homo sapiens) (P35869 whole entry, looked up): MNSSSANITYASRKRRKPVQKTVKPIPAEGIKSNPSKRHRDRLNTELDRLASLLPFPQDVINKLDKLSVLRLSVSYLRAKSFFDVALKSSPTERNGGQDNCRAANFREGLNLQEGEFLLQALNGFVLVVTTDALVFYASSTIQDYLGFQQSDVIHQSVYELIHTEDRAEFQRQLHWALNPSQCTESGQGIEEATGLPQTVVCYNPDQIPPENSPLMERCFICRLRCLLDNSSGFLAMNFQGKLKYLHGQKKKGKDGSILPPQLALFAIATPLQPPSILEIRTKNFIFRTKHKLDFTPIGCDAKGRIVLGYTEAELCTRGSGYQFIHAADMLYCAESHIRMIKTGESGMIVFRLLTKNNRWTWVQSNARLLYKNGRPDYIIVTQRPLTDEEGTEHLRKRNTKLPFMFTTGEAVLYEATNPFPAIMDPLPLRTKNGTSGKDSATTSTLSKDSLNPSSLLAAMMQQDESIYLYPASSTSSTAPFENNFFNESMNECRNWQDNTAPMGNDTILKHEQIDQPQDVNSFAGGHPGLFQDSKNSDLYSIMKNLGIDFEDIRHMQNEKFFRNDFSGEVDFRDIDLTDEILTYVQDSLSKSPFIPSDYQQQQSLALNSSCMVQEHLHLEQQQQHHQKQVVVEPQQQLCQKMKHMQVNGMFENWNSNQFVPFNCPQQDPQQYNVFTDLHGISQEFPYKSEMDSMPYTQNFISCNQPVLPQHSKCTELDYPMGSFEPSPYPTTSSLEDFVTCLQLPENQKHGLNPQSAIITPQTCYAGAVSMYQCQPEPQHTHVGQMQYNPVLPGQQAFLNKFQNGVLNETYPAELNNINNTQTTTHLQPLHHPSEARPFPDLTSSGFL
Outline: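 Cell line HG2L7.5c1 (human hepatoma, 20× DRE-luc). Plated, 5 h 37C, compound/DMSO added, 24 h 37C. CellTiter-Fluor 30 min 37C → fluorescence; then ONE-Glo 30 min RT → luminescence.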

[36] = qHTS assay to identify small molecule that activate the aryl hydrocarbon receptor (AhR) signaling pathway - cell viability counter screen (AID 743086);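 note: HepG2 liver cells carrying the AhR DRE luciferase reporter; series mostly up to about 70 µM; nearly all actives have a fitted effect of over 45% in size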
Outline: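 HepG2-AhR-luc (HG2L7.5c1) cells, 4000/well, treated 24 h at 37 C with compound; viability measured as CellTiter-Fluor fluorescence after 30 min in the same wells as the luciferase read.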

[37] = molecular target: Peroxisome proliferator-activated receptor gamma (Homo sapiens) (UniProt P37231); experiment: qHTS assay to identify small molecule agonists of the peroxisome proliferator-activated receptor gamma (PPARg) signaling pathway (AID 743094; active = well fitted activation curve with a large enough effect in the signal ratio in the repeat runs, not every such curve was filed as active; the % refers to the signal ratio)
Sequence of Peroxisome proliferator-activated receptor gamma (Homo sapiens) (P37231 whole entry, looked up): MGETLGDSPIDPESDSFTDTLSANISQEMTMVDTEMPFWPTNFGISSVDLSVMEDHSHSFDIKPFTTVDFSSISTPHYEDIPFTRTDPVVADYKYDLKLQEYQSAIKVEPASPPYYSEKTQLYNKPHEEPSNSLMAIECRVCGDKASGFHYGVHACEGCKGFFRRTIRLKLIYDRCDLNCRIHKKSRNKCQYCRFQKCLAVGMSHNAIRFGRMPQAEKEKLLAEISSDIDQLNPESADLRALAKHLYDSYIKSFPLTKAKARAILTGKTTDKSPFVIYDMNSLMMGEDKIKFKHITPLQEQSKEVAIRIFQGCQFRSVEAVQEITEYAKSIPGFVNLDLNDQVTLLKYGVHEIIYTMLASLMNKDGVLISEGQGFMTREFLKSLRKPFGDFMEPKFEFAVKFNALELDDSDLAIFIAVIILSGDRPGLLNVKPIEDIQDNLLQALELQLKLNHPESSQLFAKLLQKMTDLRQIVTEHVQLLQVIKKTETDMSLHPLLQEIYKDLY
Outline: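 Agonist activity was taken from a beta-lactamase reporter (FRET substrate, 1 h at room temperature) in HEK293H cells carrying a PPARg UAS-bla construct. Compounds in DMSO were incubated 17 h at 37C after a 5 h cell pre-incubation.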

[38] = qHTS assay to identify small molecule agonists of the estrogen related receptor (ERR) signaling pathway (AID 1224820)
Outline: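 Following a 6 h settling period, 2,000 ERR cells per well receive DMSO-dissolved compounds by pin tool and incubate 18 h at 37 C; agonist activity is scored from One-Glo luminescence read 30 min post-addition.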

[39] = qHTS assay to identify small molecule phospholipidosis (PLD) inducers (AID 1259344; active = well fitted curve in the direction sought with a large enough effect; an effect the other way counts as inactive or inconclusive)
Outline: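 Read-out is LipidTOX Red fluorescence (ex 595/em 615) imaged in HepG2 cells after 24 h compound exposure at 37 C, with Hoechst nuclear counterstain (ex 352/em 461) allowing per-cell normalisation.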

Measured: Potency

Cc1cc([C@@H]2CCCN2C)on1
inactive: [1] | [2] | [3] | [4] | [5]

CN(N=O)c1cc(O)ccc1O
inactive: [1] | [2] | [5]

O=P(O)(O)C(Cl)(Cl)P(=O)(O)O
inactive: all assays above
